What follows are compounds tested on Plasmodium falciparum (assay: GSK_TCMDC: Inhibition of Plasmodium falciparum 3D7 in whole red blood cells, using parasite LDH activity as an index of growth. Test compounds present at 2uM).
Format: functional

Structure (SMILES)	Inhibition [%]
CN1CCN(CC2(Nc3nccc(NCc4ccc(Cl)cc4Cl)n3)CCCCC2)CC1	98
COc1ccc(CN(C)CCCc2ccc(NC(=O)c3cc4ccccc4[nH]3)cc2)cc1OC.O=C(O)/C=C/C(=O)O	97
COc1ccc(S(=O)(=O)Nc2ccc(C(=O)NCc3ccc(C(F)(F)F)cc3)cc2)cc1N1CCN(CC2CC2)CC1.O=C(O)C(F)(F)F	95
CCn1c(Cc2ccccc2)nnc1Sc1ccc([N+](=O)[O-])c(C#N)c1	93
O=C(CCc1cccnc1)Nc1cccc(-c2ccc(-c3nc4cc(C(F)(F)F)ccc4[nH]3)cc2)c1	93
COc1ccc(Cl)cc1N1CCN(CCCNC(=O)c2ccc(-c3nc4cc5ccccc5cc4[nH]3)c(F)c2)CC1	99
COc1cccc(C2C(C(=O)Nc3ccccc3)=C(C)N=c3sc(=Cc4ccc(O)cc4)c(=O)n32)c1 (stereo not given)	97
Cc1cccc2nc(-c3ccc(-c4ccc(CNCCNC(=O)c5ccnn5C)cc4)s3)[nH]c12.O=C(O)C(F)(F)F	100
O=C(NCCCN1CCOCC1)c1cccc(Nc2nccc(Nc3ccc(Oc4ccccc4)cc3)n2)c1	98
COc1cccc(C(=O)NCc2nnc(S)n2-c2ccc(Cl)c(Cl)c2)c1	100
Cc1cccc2nc(-c3cccc(-c4ccc(NC(=O)C5CCN(C)CC5)cc4)c3)[nH]c12	100
COc1ccccc1/C=C/C(=O)N(C)C1CCN(CCCCCNC(=O)/C=C/c2ccc(Cl)c(Cl)c2)CC1	83
Cc1ccc2[nH]c(C)cc(=NN=Cc3cccc(F)c3)c2c1	99
CC1CCCCN1Cc1cccc(-c2c[nH]c3nc(NC4CCCC4)ncc23)c1.O=C(O)C(F)(F)F (stereo not given)	93
COc1ccc(OCCCN2CCCCC2)cc1S(=O)(=O)c1ccc(OCc2ccc(C(F)(F)F)cc2)cc1.Cl	94
COc1ccc(C2C(C(=O)Nc3cc(C)ccc3OC)c3ccccc3C(=O)N2C)cc1 (stereo not given)	86
O=C(O)C(F)(F)F.O=S(=O)(NCCN1CCCC1)c1ccc(-c2ccc(CNCc3ccc(F)cc3)cc2)cc1	94
COc1cccc(CNC[C@@H](O)[C@H](Cc2ccccc2)NC(=O)c2cc(C3CCCC3)cc(N3CCCCS3(=O)=O)c2)c1.Cl	96

Structure (SMILES)	Inhibition [%]
COc1cccc(-c2ccc(NC(=O)C3CCCN(Cc4cccc(OC)c4O)C3)cc2)c1 (stereo not given)	98
COc1cc(C(=O)NC2CCc3ccccc32)cc(Cl)c1OC (stereo not given)	85
CC(=O)N/N=C/[C@H](CCc1ccccc1)NC(=O)[C@H](CC(C)C)NC(=O)c1ccc(F)cc1	95
FC(F)(F)c1ccc2[nH]ccc(=NN=Cc3ccccc3Cl)c2c1	100
Cc1cccc2nc(-c3ccc(-c4ccc(NC(=O)Nc5ccsc5)cc4)s3)[nH]c12	100
COc1ccc(C(=O)CCC(=O)N(Cc2ccc(-c3ccc(CNCCc4ccccc4)cn3)cc2)C(C)CN(C)C)cc1F.O=C(O)C(F)(F)F (stereo not given)	98
N#Cc1ccc(N2CCN(C(=O)c3cccc(-c4noc(C(F)(F)F)n4)c3)CC2)nc1	84
COc1ccc(CNC(=O)NC2CCN(c3ccnc(Nc4cc(OC)c(OC)c(OC)c4)n3)C2)cc1 (stereo not given)	91
Cc1nc2nc(N)nc(N)c2c(C)c1Cc1ccc(C#N)cc1.Cl	96
COc1ccc2nccc([C@@H](O)CN3CCC(NC(=O)/C=C/c4cc([N+](=O)[O-])ccc4OC)CC3)c2c1	99
Clc1cc(Nc2ccnc3ccc(Br)cc23)ccc1Oc1ccc(Cl)c2ccccc12	99
O=C(N[C@H]1CCN(Cc2ccc(OC3CCN(Cc4ccccc4)CC3)c(Br)c2)C1)c1ccc(Cl)c(Cl)c1.O=C(O)C(F)(F)F	100
O=C(Nc1ccc(S(=O)(=O)NCCCN2CCOCC2)cc1)c1cc(-c2ccccc2)[nH]n1	82
CC(CN1CCN(C)CC1)C(=O)Nc1ccc(-c2ccc(-c3nc4cc(F)ccc4[nH]3)cc2)cc1 (stereo not given)	100
Cc1ccc(Oc2ccc(NC(=O)CNc3ccccc3N3CCCC3=O)cc2)cc1	98
CCN(CC)CCCCNc1cc(-c2[nH]c(-c3c(Cl)cccc3Cl)nc2-c2ccc3cc(OC)ccc3c2)ccn1.O=C(O)C(F)(F)F	95
COc1ccc2c(c1C1CCN(CCCCNC(=O)c3ccc(-c4ccc(Cl)cn4)cc3)CC1)CCCC2	90
